The panel holds about 83,000 compounds, 20% with a hit somewhere; the sample as a whole holds those more often.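 96-well plates, one dose, 48 hours. Percent growth reported; active if below 10.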 A number with no mark means an inactive call. Activity calls are given as the source filed them.

This experiment relates to OVCAR-4 ovarian. Kind of experiment: NCI-60 one-dose screen, 48 h (100 = growth as untreated, 0 = no growth, -100 = all killed). Conditions: 10 µM unless noted. The method, then:
Growth inhibition of the OVCAR-4 human tumor cell line is measured as a screen for anti-cancer activity. Cells are grown in 96 well plates and exposed to the test compound for 48 hours. Compounds are tested at a single concentration, which is 10^-5 M for most compounds. The reported endpoint is percent growth (GI% or GIPRCNT), where numbers from 0 - 100% represent growth inhibition, and numbers from -100% - 0 represent cell death. For example, a value of 40 represents 60% growth inhibition. A value of 0 means no net growth occurred over the course of the experiment. A value of -40 indicates 40% of cells at the beginning of the experiment died by the end of the experiment. A value of -100 means all cells are dead at the end of the experiment.
NCI-60 Human Tumor Cell Lines Screen was performed using the standard one-dose NCI protocol, which is described in more detail at https://dtp.cancer.gov/discovery_development/nci-60/default.htm.
Compounds with GIPRCNT values below 10 were considered active. Activity score was based on GIPRCNT using the following formula: […]
Score is 0 for GIPRCNT values of 100 or above, 50 for GIPRCNT values of 0, and 100 for GIPRCNT values of -100.
As to `NCCCNc1nc2ccccc2c2c(=O)c3cc(C(F)(F)F)ccc3sc12`, the growth is -45% (active).

`O=C(Nn1c(NCC(=O)N2c3ccccc3Sc3ccccc32)nnc1-c1ccc(O)cc1)c1ccccc1`: the growth is 105%.

For the compound `Cn1cc(C(=O)c2nc(-c3cn(C)c4ccc(F)cc34)no2)c2cc(F)ccc21`, the growth is 90.8%.

For `CC1Cc2c(ncn3c(-c4ccc(F)cc4)nnc23)N(C)c2ccccc21` (stereo not given), the growth was -66.2% (active).

In the case of `CC1=C([Se]CC(OC(=O)[C@@H](CSSC(C)(C)C)NC(=O)OC(C)(C)C)C(=O)NC(C)(C)C)C(=O)c2ccccc2C1=O` (stereo not given in full), the growth was -92.9% (active).

Take `COc1ccc(/C=C/c2c(C(=O)/C=C/c3ccc(Cl)cc3)c(C)nc3ccccc23)cc1`: the growth is 40.6%.

As for `C=CCc1cc(C)ccc1NC(C(=O)NCC(=O)OC)c1ccccc1` (stereo not given), the growth was 105%.

For `COc1nc2ccccc2cc1-c1nc2c(cnn2-c2ccccc2)c(=O)[nH]1`, the growth was 76.2%.

Consider `COc1ccc(C(=O)C[C@]2(O)C(=O)Nc3c(Cl)ccc(Cl)c32)cc1`, for which the growth was 48.4%.

Take `CN1CCN(c2ccc(-c3cc4c(Nc5ccc(F)c(Cl)c5)ncnn4c3)cc2)CC1`: the growth is 71.2%.

On to `O=S(=O)(NCCCNc1cc(-c2c(-c3cccc(O)c3)nc3sccn23)ccn1)c1cccc2ccccc12`, for which the growth is 36.4%.

With `COc1cc(Nc2nc(NCCN)nc3cc[nH]c(=O)c23)cc(OC)c1`, the growth was 80.7%.

Consider `Cc1ccc(C(=O)N/N=C/c2cccc([N+](=O)[O-])c2)cn1`, for which the growth is 111%.

For `COc1ccc2sc3c(NCCCNCCO)nc4ccccc4c3c(=O)c2c1`, the growth was 4.38% (active).

`COc1ccc2sc3c(NCCCN(C)C)nc4ccccc4c3c(=O)c2c1`: the growth was -9.97% (active).

`COc1ccc2c(c1OC)C(=O)O[C@H]2[C@H]1c2c(cc3c(c2OC)OCO3)CCN1C`: the growth was 105%.

As for `COc1ccc(-c2ncnc3c2ncn3CC#CCCl)cc1`, the growth was 51.1%.

In the case of `Cc1cc2nc3cc(C)c(N)cc3[n+](-c3ccccc3)c2cc1N`, the growth is 36.4%.

With `N#Cc1c(-c2ccc(Cl)cc2)nc2c(c(-c3ccccc3)nn2-c2ccccc2)c1-c1ccc(O)cc1`, the growth was 64.7%.

On to `COc1cccc(-c2nc(-c3ccc(NC(=O)c4ccccc4)cc3)[nH]c2-c2ccnc(Br)c2)c1`, for which the growth was 38.4%.

In the case of `O=C(Cc1ccc(F)c(Cl)c1)Nc1cc(C2(C(F)(F)F)CC2)nn1CC1CCCCC1`, the growth is 13.5%.

For `CCCCCCCCCCCCCCCCCC1OCC(COC(=O)O[C@]2(CC)C(=O)OCc3c2cc2n(c3=O)Cc3cc4ccccc4nc3-2)O1` (stereo not given in full), the growth is 100%.

`O=C(CCN1C(=O)/C(=C/c2ccc(O)cc2)SC1=S)Nc1ccc(Cl)cc1`: the growth was 91.1%.

As for `CC1=NN(c2ccc(S(=O)(=O)O)cc2)C(=O)C1N=Nc1ccc(-c2ccc(N=Nc3ccc(OS(=O)(=O)c4ccc(C)cc4)cc3)c(S(=O)(=O)O)c2)cc1` (stereo not given), the growth is 93.8%.

Turning to `COc1cccc2nc3n(c12)C(c1c(F)cccc1F)SC3` (stereo not given), the growth was 97.4%.

As to `N#C/C(=C\c1ccc(F)cc1)n1nc2cccc(F)c2n1`, the growth is 34%.

As to `N#CC1=C(N)Oc2c(sc3c(Br)cccc23)C1c1ccc(Br)cc1` (stereo not given), the growth was 48.9%.

`COc1ccc(-c2csc(NC(=O)N3CCN(c4cc5c(cc4F)c(=O)c(C(=O)O)cn5C4CC4)CC3)n2)cc1`: the growth is 18.4%.

As for `CCCCCCNC(=O)Oc1ccc(/C(=C(\C)c2ccc(OC)cc2)c2ccc(OCCN3CCCCC3)cc2)cc1`, the growth was 63.1%.

As to `COc1cc2cc(Oc3ccc(NC(=O)Nc4ccc(Cl)c(C(F)(F)F)c4)cc3)c(C)nc2cc1OCCN1CCOCC1`, the growth is 31.6%.

For the compound `O=C(Nc1ccc(F)cc1F)c1cc(F)ccc1O`, the growth is 21%.

For `Nc1nc2ccccc2c2c(=O)c3cc(F)ccc3sc12`, the growth is 101%.

With `CCc1ccc(Oc2c(-c3ccc(OCCc4cccc(C(F)(F)F)c4)cc3O)n[nH]c2C(F)(F)F)cc1`, the growth is 22%.

For the compound `CN1CCN(Cc2ccc(NC(=O)c3ccc(C(C)(C)C)c(C#Cc4cnc5cccnn45)c3)cc2C(F)(F)F)CC1`, the growth was 15%.

Consider `N#Cc1c(-c2ccc(Cl)cc2)nc(NCCO)[nH]c1=O`, for which the growth is 108%.

Regarding `c1cc(-c2nnc(SSc3ncnc4nc[nH]c34)o2)ccn1`, the growth was 63.3%.

`O=C1NC(=O)C(c2ccccc2)(c2ccccc2)N1Cc1cn(-c2c3ccccc3nc3ccccc23)nn1`: the growth was 81.1%.

Regarding `N#Cc1c(-c2ccccc2)nc(SCC(=O)Nc2nc(-c3ccc(Cl)cc3)cs2)[nH]c1=O`, the growth is 110%.

Turning to `CC(=O)N1CCN(c2ccc(OCC3CO[C@](Cn4ccnc4)(c4ccc(Cl)cc4Cl)O3)cc2)CC1` (stereo not given in full), the growth is 67.6%.

Consider `O=C(/C=C/c1sc(Cl)nc1Cl)c1ccccc1`, for which the growth was 108%.

The values above are taken from PubChem BioAssay (NCI).
